Assay results as given in PubChem BioAssay AID651956 (Broad Institute, 2012).
Results with a measured potency or affinity are listed apart. Records with an inconclusive call do not appear.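 The calls were made as follows: active = in every test run, a fitted half-maximal concentration for signal decrease at or below twice the highest tested concentration; inconclusive = runs disagree, flat 30 to 70% decrease, or poor fit; inactive = the rest.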

test: miR-122 activators in hepatoma reporter cells, dose response, cell-based, Huh7 psiCHECK-miR122, Renilla luciferase, cherry-picked (AID 651956); conditions: 48 h; series mostly up to 35 µM; activity change, negative = signal decrease: at the top concentration;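 also: Renilla luciferase from a miR-122 sensor reporter so lower signal means miR-122 activation; 0% = median neutral control wells and -100% = median positive control wells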

Activity change, negative = signal decrease, inactive:
CC(C)CC#Cc1ccc([C@H]2[C@@H](CO)N3CCCCN(S(=O)(=O)Cc4ccccc4)C[C@H]23)cc1 -137%, CNC(=O)c1nc(C)n(-c2cc(Cl)cc(Cl)c2)n1 104%, CC(=O)N1[C@H](CO)[C@@H](c2ccccc2)[C@H]1CN(C(=O)NC(C)C)C1CCCC1 8.18%, C/C=C/c1ccc([C@H]2[C@@H](CO)N[C@@H]2CN(C(=O)c2ccccc2F)C(C)C)cc1 179%, CCCC(=O)Nc1ccc2c(c1)C(=O)N(C)[C@@H]1CC[C@H](CC(=O)NCCOC)O[C@H]1CO2 57.9%, CCCCCn1c(=O)[nH]c2cc(C(=O)NCCN3C(C)CCCC3C)ccc2c1=O (stereo not drawn) 56.6%, Cc1c(CC(=O)NCCCC(=O)O)c(=O)oc2cc3occ(-c4ccccc4)c3cc12 -37.3%, CCCNC(=O)C[C@@H]1CC[C@H]2[C@H](COc3ccc(NC(=O)c4ccc(C(F)(F)F)cc4)cc3C(=O)N2C)O1 0%, COC(=O)c1cc(NS(=O)(=O)c2ccc3c(c2)CCC(=O)N3)cc(C(=O)OC)c1 33.3%, CC(=O)N(C[C@@H]1N[C@@H](CO)[C@H]1c1ccc(-c2ccccc2)cc1)C(C)C 50.3%, CN(C)CCCNC(=O)C[C@H]1CC[C@H]2[C@H](COc3ccc(NS(C)(=O)=O)cc3C(=O)N2C)O1 -3.73%, COC(=O)C[C@H]1CC[C@@H]2[C@@H](COc3ccc(NC(=O)c4cnccn4)cc3C(=O)N2C)O1 -5.79%, COc1cccc(CNC(=O)C[C@H]2CC[C@@H]3[C@H](COc4ccc(NC(C)=O)cc4C(=O)N3C)O2)c1 -32.5%
